# In PubChem BioAssay AID504832 (National Center for Advancing Translational Sciences (NCATS), 2011):
# In all, about 310,000 compounds went through this assay and about 18,000 (5.8%) were called active. Inconclusive results (about 22%) are left out. The call rests on the fitted dose curve; in most records, active means well fitted inhibition curve with a large enough effect; inconclusive means small, poorly fitted or top-dose-only effect, or another doubt; inactive means no such curve, though single readings can be large or run the other way. Shown is part of a subset that was picked to be rich in actives. Entries that show only a call come without a potency.
# Test: Primary qHTS for delayed death inhibitors of the malarial parasite plastid, 48 hour incubation
# Settings: P. falciparum luciferase growth in erythrocytes; series mostly up to 28.7 µM
# How it was run: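 Luciferase-expressing P. falciparum in infected erythrocytes (2% hematocrit, 0.1% parasitemia final) in RPMI 1640/0.5% Albumax were exposed to compound for 48 hours at 37 C, 5% CO2; growth read as luminescence.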
# Potency means the concentration at half of the fitted maximal effect.
row,SMILES,Potency
1,COCCNC(=O)CN(C(=O)CCC(=O)Nc1cc(C)on1)c1ccc(C)cc1C,inactive
2,O=C(N[C@@H](Cc1ccccc1)C(=O)OCc1ccccc1)c1nc[nH]c1C(=O)N[C@@H](Cc1ccccc1)C(=O)OCc1ccccc1,inactive
3,Cc1cc(Cl)ccc1C(=O)C1CCCN(C(=O)c2nonc2C)C1 (centres undefined),inactive
4,COc1ccc(C(=O)N2CCCN(C)CC2)c(OC)c1,inactive
5,COCC1CCN(C(=O)C2CCC(=O)N(CC3CCCCC3)C2)CC1 (centres undefined),inactive
6,Cc1nonc1NC(=O)c1oc2ccccc2c1C,9.28 µM (active)
7,COc1ccc(NC(=O)CN2CCN(S(=O)(=O)c3ccc(F)cc3)CC2)cc1Cl,inactive
8,CN(CC(=O)Nc1ccc(Cl)c(C(F)(F)F)c1)C(=O)CCC(=O)c1ccccc1,inactive
9,COC(=O)C1=C(O)/C(=C/c2ccc(OCC(=O)Nc3ccccc3)cc2)N=C1C,inactive
10,O=C(NCc1ccc(Cl)c(Cl)c1)c1cccnc1,inactive
11,O=C(O)C1CCC(CNS(=O)(=O)c2ccc(Br)cc2)CC1 (centres undefined),inactive
12,CN(CC(=O)Nc1ccc(OC(F)(F)F)cc1)C(=O)C1CCC1,inactive
13,Cc1cc2nc3c(=O)n(Cc4ccccc4)c(=O)[nH]c3nc2cc1N,inactive
14,COc1cccc(/C=N/Nc2ncc(C(F)(F)F)cc2Cl)c1O,1.04 µM (active)
15,Cc1cccc(C(C)C)c1NC(=O)COC(=O)C1CC(=O)N(Cc2ccccc2)C1 (centres undefined),inactive
16,CCOc1ccc2nc(N(CCN(C)C)C(=O)c3ccc4ccccc4c3)sc2c1,inactive
17,Cc1ccc(-n2ncc(C(=O)NC3CC3)c2C2CCN(C(=O)OC(C)(C)C)CC2)c(C)c1,10.4 µM (active)
18,COc1ccc(S(=O)(=O)N2CCCC(C(=O)N3CCN(C)CC3)C2)cc1C (centres undefined),inactive
19,CCOc1ccc(S(=O)(=O)N(CC(=O)NCC(F)(F)F)Cc2ccco2)cc1,inactive
20,Cc1ccc(C(=O)Nc2ccc3c(c2)OCO3)cc1S(=O)(=O)N1CCCCC1,inactive
21,COc1ccc(Cl)cc1NC(=O)C1CC(=O)N(c2ccc(F)cc2)C1 (centres undefined),inactive
22,NC(=O)NC(=O)C(OC(=O)CCNS(=O)(=O)c1ccccc1)c1ccccc1 (centres undefined),inactive
23,COc1ccc(C(=O)Nc2nncs2)c(OC)c1,inactive
24,Cc1ccc(-c2noc(C3CCCN(C(=O)c4cccc(Cl)c4)C3)n2)o1 (centres undefined),inactive
25,Cc1ccc(-c2noc(-c3ccccc3C(=O)NCC3CCCO3)n2)cc1 (centres undefined),inactive
26,COc1cc(NC(=O)CSC(=S)N2CCCC2)c(OC)cc1Cl,inactive
27,Cn1ccc(=Nc2ccc(NC(=O)c3ccc(N=c4ccn(C)c5ccc([N+](=O)[O-])cc45)cc3)cc2)cc1,0.233 µM (active)
28,COc1ccc(-n2c(-c3ccccc3)nc3ccccc3c2=O)cc1,inactive
29,CC(C)n1ncc2c(C(=O)NCc3ccccc3CN(C)C)cc(C3CC3)nc21,11.7 µM (active)
